Screening data deposited in PubChem by National Center for Advancing Translational Sciences (NCATS).
The list is not random: actives were taken first. Their share in the collection is about 7.6%.
HEK293 cAMP cs – raises cAMP in parental HEK293 cells, TSHR agonist counter-screen; parental HEK293 CNG cAMP sensor, membrane potential fluorescence; 73,000 compounds, 2.5% hits; Potency, µM (highest dose often 57.1 µM), for inactives: at the top dose activation, actives largely listed as activators; note: % of control where 0% means no effect; nearly all actives have a fitted effect of over 55% in size
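Parental HEK 293 cells stably expressing a modified CNG channel (no TSHR) report cAMP rise as membrane depolarization. Membrane potential dye with 100 uM RO 20-1724 was loaded for 60 min at room temperature, then compound added for 30 min; fluorescence read at 590 nm.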
TSHR agonist – TSH receptor (human) agonism; AID 926; HEK293-CNG-TSHR cells (CNG channel as cAMP sensor), membrane potential dye, cAMP; Potency, µM (top dose mostly 57.1 µM), inactives show at the top dose activation, most hits filed as activators; P16473; 73,000 compounds, 0.48% hits; active = well fitted activation curve with a large enough effect in the main read-out, with a control signal flat, not every such curve was filed as active; inconclusive = small, poorly fitted or top-dose-only effect, or a change in a side signal; inactive = no such curve, though single readings can be large or run the other way; % of control where 0% means no effect;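 note: the control signal comes from parental cells without the receptor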
Target sequence (P16473 whole entry, looked up): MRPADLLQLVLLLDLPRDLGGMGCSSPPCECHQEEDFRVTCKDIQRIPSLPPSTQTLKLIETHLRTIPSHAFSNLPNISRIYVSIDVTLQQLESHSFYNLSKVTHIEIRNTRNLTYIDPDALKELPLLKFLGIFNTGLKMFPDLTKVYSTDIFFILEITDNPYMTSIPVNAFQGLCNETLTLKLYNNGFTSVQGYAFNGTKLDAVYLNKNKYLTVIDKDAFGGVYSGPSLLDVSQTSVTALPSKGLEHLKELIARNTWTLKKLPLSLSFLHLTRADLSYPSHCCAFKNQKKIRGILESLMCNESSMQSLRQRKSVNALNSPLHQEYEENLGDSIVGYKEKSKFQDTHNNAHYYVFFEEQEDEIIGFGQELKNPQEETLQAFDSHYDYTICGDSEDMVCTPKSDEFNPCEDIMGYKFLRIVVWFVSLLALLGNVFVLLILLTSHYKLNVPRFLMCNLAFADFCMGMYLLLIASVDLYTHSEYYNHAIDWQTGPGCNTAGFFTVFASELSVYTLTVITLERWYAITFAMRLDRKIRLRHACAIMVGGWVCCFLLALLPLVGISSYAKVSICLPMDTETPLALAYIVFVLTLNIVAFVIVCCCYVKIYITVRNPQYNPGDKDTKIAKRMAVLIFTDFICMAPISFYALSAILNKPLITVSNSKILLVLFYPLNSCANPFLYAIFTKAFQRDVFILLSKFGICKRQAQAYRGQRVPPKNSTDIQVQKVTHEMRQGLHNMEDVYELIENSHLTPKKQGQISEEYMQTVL
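cAMP rise detected as CNG-channel membrane depolarization by fluorescent dye (emission 590 nm), 30 min after compound, following 60 min dye loading containing 100 uM RO 20-1724 at room temperature. Cells: TSHR/CNG HEK 293, with parental CNG HEK 293 as control.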
ERK AVP block – vasopressin-driven ERK pathway inhibition. HEK293-V1b, vasopressin-stimulated pERK AlphaScreen. AID 995. Potency, µM (titrated, usually from 57.5 µM), without a hit: at the top dose activity, negative = inhibition, usual class: inhibitors. 72,000 compounds, 0.99% hits; note: % is set by controls: 0 for no effect and ±100 for the full control effect; nearly all actives have a fitted effect of over 55% in size
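Overnight-seeded V1b-HEK293 cells in 1% FBS got compound, then vasopressin (25 nM final, 5 min, 37C), then lysis buffer. AlphaScreen detection of phospho-ERK; activity normalized to basal and full-stimulation controls.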
CRE Fsk mod – CRE-bla signaling modulation under forskolin stimulation; CHO CRE-bla reporter (cAMP response element driving beta-lactamase), forskolin EC10, beta-lactamase ratio; Potency, µM (doses to about 38.2 µM), for inactives: top-dose activity change, negative = inhibition, usual class: activators; 71,000 compounds, 2.5% hits; active = well fitted activation curve with a large enough effect in the signal ratio, with a control signal flat, not every such curve was filed as active; inconclusive = small, poorly fitted or top-dose-only effect, or effect the other way, or a change in a side signal; the % refers to the signal ratio; note: % of control where 0% means no effect
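The 460nm/530nm emission ratio after CCF4 loading defined %Activity, from which AC50 values were obtained. CRE-bla CHO cells received compound dilution series together with an EC10 level of NKH 477 for 3 hours at 37 degrees Celsius.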
Tau fil binding – tau filament binding; P10636; Potency, µM (top dose mostly 57.1 µM), for the others: at the top dose activity change, negative = inhibition; 71,000 compounds, 2% hits; recombinant tau filaments, thioflavin S fluorescence, 15 h; filaments grown with octadecylsulfate alongside compound;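 note: % is set by controls: 0 for no effect and ±100 for the full control effect; actives lower thioflavin S fluorescence by blocking filaments or displacing dye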
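Recombinant tau protein (human, 1 uM final) plus 30 uM ODS in HEPES pH 7.4 with NaCl, DTT and thioflavine S. Compound present from the start; fluorescence at 510 nm after 15 h, 37 C.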
The depositor's hits bear a star; i = inactive; ? = inconclusive; . = no result given; ! = a repeat was not active; [ ] = dose if it differs, or a comment. Unless noted, calls come from the whole dose curve; as a rule, active = well fitted curve in the direction sought with a large enough effect; inconclusive = small, poorly fitted or top-dose-only effect, or another doubt; inactive = no such curve, though single readings can be large; an effect the other way counts as inactive or inconclusive. Potency is the fitted concentration of half-maximal effect.

SMILES	HEK293 cAMP cs	TSHR agonist	ERK AVP block	CRE Fsk mod	Tau fil binding
CCc1cc(=O)oc2cc3oc(C)c(C)c3cc12	25µM*	?	-27%	?	13%
O=C1CC2(CCCC2)CC(=O)N1CCCCNC[C@H]1COc2ccccc2O1	23%	25%	18%	-28%	?
CN1CCN(c2ncc3nc(-c4cccs4)c(=O)n(CCC#N)c3n2)CC1	9%	-12%	-9%	?	i
CCOC(=O)c1cc2c(=O)n3ccccc3nc2n(CCOC)c1=NC(=O)C(C)(C)C	12%	-2%	3%	10µM*	-76%
C=CCNc1ncnc2c1[nH]c1ccc(C)cc12	18%	17%	32µM*	14%	74%
Cc1noc(C)c1CSc1nc2sc(C)c(C)c2c(=O)n1C1CCCC1	22%	14%	-5%	2µM*	-13%
C=C1C2CC[C@@]3(C)C(c4ccoc4)OC(=O)C[C@@]13OC1CC(OC(C)=O)C(C)(C)C(CC(=O)OC)[C@@]12C (stereo not given in full)	.	.	-19%	.	.
COc1ccccc1-c1nnc2sc(-c3cc4ccccc4o3)nn12	25µM*	?	-11%	4µM*	5%
CC(=O)Nc1cc(-c2nn(CC(=O)N3CCCCC3)c(=O)c3ccccc23)ccc1N1CCOCC1	-2%	6%	-5%	?	3%
Cc1cc2ccccc2n1CCNC(=O)C1CCCC1	?	?	25%	-23%	66%
CCOc1ccc2c(c1)c1nnc(SCC3CCCO3)nc1n2C (stereo not given)	0%	4%	?	?	32µM*
COc1ccc(CCNC(=O)Cc2cc(=O)[nH]c(=O)[nH]2)cc1OC	6%	-6%	.	?	11%
COc1ccc(CNc2n[nH]c(NCc3ccc(OC)c(OC)c3)n2)cc1OC	2%	2%	4%	-3%	-4%
C[C@@]12CC[C@@H]3c4ccc(O)cc4CC[C@H]3[C@H]1C[C@@H](O)[C@H]2O	-1%[25.6 µM]	13%[25.6 µM]	27%[25.7 µM]	-8%[17.1 µM]	1%[25.6 µM]
CCCCC(=O)Nc1sc2c(c1C(N)=O)CCC2	1%	0%	-16%	18%	7%
COc1ccccc1NC(=O)c1ccccc1-c1nc(-c2ccccc2OC)no1	25µM*	?	-8%	-7%	28%
CCC(C)(C)n1nnnc1C(c1ccc(N(C)C)cc1)N1CCN(C2CCCCC2)CC1 (stereo not given)	12%	-4%	7%	0%	-13%
O=S(=O)(Nc1ccc(-c2nc3cccnc3s2)cc1)c1cccs1	?	?	.	3.2µM*	416%
N#CCCN1CCN(C(=S)c2ccc(-c3ccc(Cl)c(Cl)c3)o2)CC1	-2%	-9%	-10%	?	13µM*
Nc1nonc1-c1nc2ccccc2n1Cc1ccc(F)cc1Cl	16µM*	?	22%	24%	40%
Cc1ccc(Nc2ncnc3nc[nH]c23)cc1Cl	25µM*	?	.	?	-13%
COc1ccc(-n2c(=O)c(-c3cccs3)nc3cnc(N4CCNCC4)nc32)cc1	-20%	-12%	67%	?	i
CCNc1ncc2nc(C)c(=O)n(C[C@H]3CCCO3)c2n1	12%	-3%	?	10µM*	2%
CN(C)c1ncc2nc(-c3ccccc3)c(=O)n(-c3ccccc3)c2n1	-5%	0%	-16%	?	52%
S=C(c1ccc(-c2cccc(Cl)c2)o1)N1CCOCC1	20%	27%	?	14%	16µM*
SMILES	HEK293 cAMP cs	TSHR agonist	ERK AVP block	CRE Fsk mod	Tau fil binding
COc1ccccc1-c1nnc2sc(-c3ccc(N(C)C)cc3)nn12	26%	.	1%	0.4µM*	83%
COC(=O)NC(/C(C(=O)OC)=C(\C)NCc1ccccc1)c1ccc(F)cc1 (stereo not given)	?	?	4%[11.5 µM]	.	.
Oc1ccc(Cn2c(-c3ccc(O)cc3)nc3ccccc32)cc1	-1%[11.4 µM]	5%[11.4 µM]	-7%[11.5 µM]	-2%[7.6 µM]	6%[11.4 µM]
O=S1(=O)C=C(Sc2nc3ccccc3s2)c2ccccc21	11%	1%	13µM*	10%	-13%
COc1ccc(CNc2oc(-c3cccc4ccccc34)nc2C#N)cc1	13%	29%	22%	10µM*	i
Cc1nc2ccccc2c2oc(C(=O)N3CCN(C(=O)c4ccco4)CC3)cc12	4%	.	-18%	13µM*	-2%
COc1cc(C2=NOC(C(=O)N3CCCc4ccccc43)C2)cc(OC)c1OC (stereo not given)	?	?	-8%	13µM*	6%
COc1cccc(-c2nccc(NCc3ccccc3OC)n2)c1	29%	24%	?	16%	-14%
Cc1cc(-c2nc3ncccc3o2)ccc1NC(=O)CC(C)C	19%	4%	.	-10%	19%
C=CCn1c(=O)c(C(=O)NCCNCC)c(O)c2ccccc21	13µM*	?	-22%	3%	2%
CCOc1cc(-c2c(C#N)c(N)nc3c2CCCC3)ccc1O	?	?	17%	?	6%
CCOC(=O)N1CCN(c2nc(SC)nc3sc4c(c23)CC(C)(C)OC4)CC1	1%	17%	-23%	?	16µM*
COc1ccc(C(c2nnnn2C2CCCC2)N2CCC(C)CC2)cc1 (stereo not given)	20µM*	?	8%	2%	-4%
COc1cc(C(=O)NCCc2nc3ccccc3n2C)cc(OC)c1OC	-5%	4%[11.4 µM]	6%	6.3µM*	6%
COC(=O)n1c(SC)nc2ccccc21	4%	7%	-23%	10µM*	-14%
COc1ccc(OC)c(-c2cc(C(=O)N3CCCc4ccccc43)no2)c1	?	?	9%	3.2µM*	4%
CC1(C)C(=O)C=C[C@@]2(C)C1C=C[C@@]1(C)C2CC[C@@]2(C)C(c3ccoc3)OC(=O)C3OC312 (stereo not given in full)	.	.	12%	.	.
CN1CC[C@H](CN2c3ccccc3Sc3ccccc32)C1	-13%[11.4 µM]	4%[11.4 µM]	7%[11.5 µM]	0%[7.6 µM]	4µM*
CCCCc1ccc(Nc2ncnc3nc[nH]c23)cc1	-23%	6%	.	?	-17%
O=C(CSc1nnc(-c2ccc(Cl)s2)o1)N1CCCc2ccccc21	4µM*	?	0%	-17%	14%
O=C(CSc1nc2sc3c(c2c(=O)n1Cc1ccco1)CCC3)N1CCc2ccccc21	15%	20%	-11%	-21%	30%
CCCn1c(C)nc2c(N3CCC(N(C)C)C3)nc(C)nc21 (stereo not given)	-12%	4%	-15%	16%	1%
